Measurements reported in PubChem BioAssay (NCI).
Compounds without any hit were thinned out: in the full panel of roughly 79,000, 15% have a hit. Unmarked numbers belong to inactive results. Activity calls are given as the source filed them. No stated cut-off is given here; in the data, active means growth inhibition above about 70%; inactive means the rest.

Key:
[1] = NCI Yeast Anticancer Drug Screen. Data for the rad50 strain (AID 155);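 further: 0% = growth of vehicle-only cultures of the same strain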; conditions: S. cerevisiae rad50 strain growth inhibition, hits give high values
Procedure, shortened: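 Inhibition values express reduced yeast growth in compound-treated cultures relative to vehicle-treated controls.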

[2] = NCI Yeast Anticancer Drug Screen. Data for the mec2-1 strain (AID 157); conditions: S. cerevisiae mec2-1 strain, hits give high values
Procedure, shortened: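 Growth inhibition is read against vehicle-treated controls after compound exposure of the mec2-1 yeast strain, which is defective in DNA damage repair or cell cycle control.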

[3] = NCI Yeast Anticancer Drug Screen. Data for the sgs1 mgt1 strain (AID 161);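 further: 0% = growth of cultures given vehicle only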; conditions: S. cerevisiae sgs1 mgt1 strain, hits give high values
Procedure, shortened: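 Percent growth inhibition was derived by comparing compound-exposed mutant yeast with vehicle-exposed cultures. The strain carries alterations in DNA damage repair.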

[4] = NCI Yeast Anticancer Drug Screen. Data for the cln2 rad14 strain (AID 165);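 further: 0% = growth equal to vehicle treated cultures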; conditions: S. cerevisiae cln2 rad14 strain, hits give high values
Procedure, shortened: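 Growth inhibition, relative to vehicle-treated controls, is the read-out. The test organism is a yeast strain with defined genetic alterations, cln2 rad14.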

[5] = NCI Yeast Anticancer Drug Screen. Data for the bub3 strain (AID 167); conditions: S. cerevisiae bub3 mutant strain, hits give high values
Procedure, shortened: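 Steps: expose the mutant yeast strain to compound; grow alongside vehicle-treated cultures; measure growth; express inhibition against the vehicle cultures.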

[6] = NCI Yeast Anticancer Drug Screen. Data for the mlh1 rad18 strain (AID 175); conditions: S. cerevisiae mlh1 rad18 strain growth inhibition, hits give high values
Procedure, shortened: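 Cells of a genetically altered yeast strain, deficient in DNA damage repair, were treated with compound. Their growth was then compared with that of vehicle-treated cultures to give inhibition.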

[7] = at 5.0 µM (retest, dose inferred, filed as 0.5)
[8] = at 50.0 µM (retest, dose inferred, filed as 5.0)

Row | SMILES | growth inhibition [1, 7] | growth inhibition [1, 8] | growth inhibition ([1]; at 50.0 µM) | growth inhibition [2, 7] | growth inhibition [2, 8] | growth inhibition ([2]; at 50.0 µM) | growth inhibition [3, 7] | growth inhibition [3, 8] | growth inhibition ([3]; at 50.0 µM) | growth inhibition [4, 7] | growth inhibition [4, 8] | growth inhibition ([4]; at 50.0 µM) | growth inhibition [5, 7] | growth inhibition [5, 8] | growth inhibition ([5]; at 50.0 µM) | growth inhibition [6, 7] | growth inhibition [6, 8] | growth inhibition ([6]; at 50.0 µM)
1 | N#C/C(=C\c1ccc(Cl)cc1Cl)C(N)=S | -3% | 78% (active) | 94.7% (active) | -4% | 88% (active) | 95.2% (active) | -2% | 93% (active) | 98.5% (active) | -12% | 82% (active) | 86.8% (active) | -9% | 79% (active) | 89.1% (active) | -11% | 93% (active) | 95.7% (active)
2 | [O-][n+]1onc2ncccc21 | 34% | 98% (active) | 99.1% (active) | 38% | 99% (active) | 99.5% (active) | 54% | 99% (active) | 99.2% (active) | 33% | 99% (active) | 99.2% (active) | 66% | 98% (active) | 99.2% (active) | 63% | 99% (active) | 99.3% (active)
3 | Nc1ccc(N=Nc2ccccc2)c2ccccc12 | 9% | 96% (active) | 97.8% (active) | 0% | 98% (active) | 99% (active) | 3% | 98% (active) | 98.5% (active) | 0% | 97% (active) | 98.5% (active) | 2% | 99% (active) | 98.3% (active) | 4% | 98% (active) | 97.6% (active)
4 | O=C1C(Br)=C(Br)C(=O)c2ccccc21 | 100% (active) | 95% (active) | 92.5% (active) | 100% (active) | 96% (active) | 94.2% (active) | 100% (active) | 95% (active) | 94.5% (active) | 100% (active) | 95% (active) | 90.9% (active) | 100% (active) | 98% (active) | 96.7% (active) | 99% (active) | 91% (active) | 89.9% (active)
5 | Nc1ncnc2c1c(-c1ccc(Cl)cc1)cn2-c1ccccc1 | 21% | 62% | 51.2% | 11% | 52% | 30.1% | 42% | 82% (active) | 85.2% (active) | 2% | 35% | 45% | 13% | 65% | 48.7% | 13% | 76% (active) | 26.7%
6 | Nc1c(C(=O)Nc2ccccc2)[n+]([O-])c2ccccc2[n+]1[O-] | -2% | 73% (active) | 98.2% (active) | -3% | 60% | 97.7% (active) | 1% | 88% (active) | 98% (active) | -8% | 78% (active) | 97.2% (active) | -4% | 90% (active) | 98.7% (active) | -4% | 91% (active) | 98.2% (active)
7 | Cc1ccc(N=Nc2sc(N)nc2C)cc1C | -154% | -57% | 64% | -51% | -30% | 35.8% | -65% | -45% | 14.1% | -58% | -47% | 30.1% | -62% | -12% | 87.9% (active) | -125% | -52% | 85.4% (active)
8 | CCOC(=O)C(=Cc1cccnc1C)C(=O)OCC | 16% | 1% | 70.9% (active) | -3% | 4% | 51.7% | 42% | 4% | 60.7% | 16% | 27% | 45.9% | -31% | -14% | 73.2% (active) | -8% | 1% | 57.7%
9 | COc1ccc(C(O)(c2ccccc2)c2ccccc2)cc1 | -5% | 98% (active) | 99.1% (active) | -4% | 99% (active) | 99% (active) | -3% | 99% (active) | 99.2% (active) | -5% | 92% (active) | 93.9% (active) | 3% | 87% (active) | 99.5% (active) | -6% | 98% (active) | 98.7% (active)
10 | CCCCCCCCCCCC(=O)NCCc1ccc(O)c(O)c1 | 4% | 94% (active) | 97.2% (active) | 5% | 96% (active) | 98.5% (active) | 4% | 95% (active) | 97.5% (active) | -3% | 55% | 94.2% (active) | -7% | 91% (active) | 95.8% (active) | 1% | 96% (active) | 98% (active)
